Pf Dd2 growth – blocks in vitro growth of P. falciparum Dd2 | P. falciparum Dd2 growth, SYBR Green, 72 h | Potency, µM (titrated, usually from 28.9 µM), actives largely listed as inhibitors | 120,000 tested, 4.3% active | AID 1347417; active means well fitted inhibition curve with a large enough effect; further: nearly all actives have a fitted effect of over 65% in size
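Infected erythrocytes (Dd2, 0.3% parasitemia, 2.5% hematocrit final) are added to compound in RPMI-1640/Albumax II medium, grown 72 h at 37C in low oxygen, then lysed with saponin/Triton-X containing SYBR Green and read by fluorescence.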
Numbers stand for hits; – = inactive; [ ] = dose if it differs, or a comment. This excerpt belongs to a sample that is enriched for hits.

SMILES	Pf Dd2 growth
O=C(Cn1ccn2nc(-c3ccccc3)c(CO)c2c1=O)N1CCCCCC1	–
CS(=O)(=O)N1CCCN(C(=O)CCc2ccccc2)c2ccccc21	–
CC(C)C1=NOC2(CCN(Cc3cccn3C)C2)C1 (configuration not stated)	–
Cc1cccc(N2C(=O)N(Cc3cc(=O)n4ccccc4n3)c3ccccc3S2(=O)=O)c1	–
O=C(O)CCC1CCN(S(=O)(=O)c2ccccc2F)CC1	–
O=C([C@H]1C[C@H](Oc2cccnc2)CN1S(=O)(=O)Cc1ccccc1F)N1CCOCC1	–
CCN1c2cc(C(=O)Nc3cccc(SC)c3)ccc2C(=O)N2CCCCCC21 (configuration not stated)	6.31µM
CCC1CN(CCNC(=O)Cc2c(F)cc(F)cc2F)Cc2cc(OC)ccc2O1 (configuration not stated)	–
Cc1ccc(C(=O)N2CCC3(CC2)NC(=O)N(c2ccccc2)N3)cc1C	–
Cc1ccc(-c2cc3c(n2-c2ccc(C)cc2)CC(C)(C)CC3=O)cc1	–[5.79 µM]
CC/C=C\CCc1c(-c2ccccc2)ncn1CCN1CCN(C)CC1	4.5µM
CN(C)c1ccc(CN2CCC3(C2)C(=O)Nc2ccccc23)cc1 (configuration not stated)	–
O=C1CC(c2ccccc2)N(Cc2ccc(F)c(F)c2)CCCCCN1 (configuration not stated)	10µM
COc1ccc(CN2CCC[C@H]2c2nc(-c3ccc(-n4ccnc4)nc3)no2)c(OC)c1OC	10µM
O=C(Nc1cccc(-c2nnc3n2CCCC3)c1)c1ccccc1Cl	5.62µM
Cn1cnnc1CC1CCCNC1 (configuration not stated)	–
CCOc1ccc(-c2cnc(-c3cnc(CC)nc3)[nH]2)cc1OCC	10µM
O=C(Cn1nc2n(c1=O)CCCC2)N1CCN(c2ccccc2F)CC1	–
Cc1nc2c(c(-c3ccc(O)cc3)n1)CN(C(=O)C1CCCC1)CCC2	–
c1ccc(OCc2nc(C3CCCNC3)no2)cc1 (configuration not stated)	5.6µM
O=C1NCc2ccccc2CC12CCN(Cc1ccsc1)C2 (configuration not stated)	–
Cc1cccc(OCC(=O)Nc2nc3c(s2)CC(C(C)(C)C)CC3)c1C (configuration not stated)	–
COC(=O)c1ccccc1NC(=O)c1cc2c(-c3ccc(OC)c(OC)c3)nn(C)c2s1	–
FC(F)(F)c1ccc2nc([C@H]3CCN(CC4CC4)C3)[nH]c2c1	13µM
Cc1nc(C)c(CC(=O)NC2CCCN(C3CCCCCC3)C2)c(=O)[nH]1 (configuration not stated)	–
SMILES	Pf Dd2 growth
Cn1cccc1C(=O)N1CCC(c2[nH]ncc2Cc2ccccc2)CC1	–
O=C(Cn1ccn2nc3c(c2c1=O)CCCC3)NC1CCCC1	–
COC1CCOC2(CCN(C(=O)Nc3ccccc3F)CC2)C1 (configuration not stated)	–
COc1ccc(CNC(=O)C2(c3ccc(NC(C)=O)cc3)CCCCC2)cc1	–
CC(C)(C)c1ccc(-c2cc(C[C@H]3CNCC[C@H]3CC(=O)Nc3ccccc3)no2)cc1	–
O=C(CCC1CCCC1)N1CCC2(CCCCO2)CC1	–
COC(=O)c1nnn(-c2cccc(C)c2)c1C(=O)OC	–
Cc1ncsc1CN1CCc2nc(N3CCN(C)CC3)sc2C1	–
Cn1nc(C(=O)N2CCN(c3ccc(Cl)cc3)CC2)c2c1-c1ccccc1SC2	–
Cc1ccc(OCc2nc(C3CN(C(=O)c4cc5ccccc5[nH]4)C3)no2)cc1	–
Cn1cnnc1CC1CCCN(C(=O)Nc2ccccc2)C1 (configuration not stated)	–
CCc1nnc2ccc(NCC3CCCO3)nn12 (configuration not stated)	–
CCc1ccc2occ(CC(=O)N(Cc3ccc(N(C)C)cc3)C3CCS(=O)(=O)C3)c2c1 (configuration not stated)	–
CN(Cc1cc(C[C@@H]2C[C@H](NCc3ncc[nH]3)C2(C)C)no1)c1ccccc1	–
CC(C)(C)OC(=O)N1CCC(c2c(C(=O)NCCc3ccccc3)cnn2-c2ccc(F)cc2F)CC1	5.6µM
O=C(c1ccc2c(c1)OCO2)N1CCC2(CNc3ccccc3[S+](=O)([O-])N2)C1 (configuration not stated)	–
Cn1cncc1-c1nnc([C@H]2CCN(Cc3ccc(Cl)cc3)C2)o1	–
CC(C)(CN1CCOCC1)CN1CCCN(Cc2cccnc2)CC1	–
Cc1cc(=O)c(C(=O)N2CCC3(CC2)CC(C(=O)O)N(C)C3)c(C)[nH]1 (configuration not stated)	–
Cc1ccc(C)c(CSc2ccc3nnc(CCNS(=O)(=O)c4ccccc4)n3n2)c1	–
Cc1ccc(-n2nc(C)c([C@H]3C=C[C@@H](OC(=O)Nc4cccc(F)c4)C3)c2C)cc1Cl	11µM
COc1ccc(CC(=O)Nc2nc3c(s2)CC(C(C)(C)C)CC3)cc1 (configuration not stated)	–
O=Cc1cccc(N2CCN([S+](=O)([O-])C3CC3)CC2=O)c1	–
O=C(Cn1nc2c(cc1=O)CCCC2)NCCN1CCOCC1	–
COc1ccc(CCNc2ncnc3c2c(-c2ccccc2)cn3-c2cccc(Cl)c2)cc1OC	8.9µM
SMILES	Pf Dd2 growth
Cc1ccc(S(=O)(=O)N2CCCC(CCC(=O)NC3CCS(=O)(=O)C3)C2)cc1 (configuration not stated)	–
CC1(C(=O)NCc2ccncc2)CCCc2cnc(NCc3ccccc3)nc21 (configuration not stated)	–
COCc1cc(C[C@@H]2C[C@H](NCC3CC3)C2(C)C)no1	–
CC(C)CNC(=O)N1CCC(c2nc(CCOCC3CCOCC3)no2)C1 (configuration not stated)	–
CCC(CC)C(=O)N1CCC2(CC1)CC(N(Cc1ccc(F)cc1)C1CC1)CCO2 (configuration not stated)	–
CCC(C(=O)Nc1ccc(C(C)=O)cc1)n1cnc2nc3c(cc2c1=O)CCCC3 (configuration not stated)	10µM
Cn1ncc2c(C(=O)N3CCN(c4ncccn4)CC3)cc(-c3ccc(Cl)nc3)nc21	–
CCOC(=O)c1[nH]c(C)c(CCC(=O)NCc2cccc(Cl)c2)c1C	–
CCCN1CCC2(CCN(C(=O)c3ccccc3F)CC2)Oc2ccccc21	–
CCC(=O)N1CCC(Cc2noc(C3CCOCC3)n2)C1 (configuration not stated)	–
Cc1ccc2nc(-c3ccccn3)c(Nc3ccccc3C)n2c1	8.91µM
COc1ccccc1CC(=O)N1CCCc2ncc(C(=O)N3CCCC[C@@H]3Cc3ccccc3)cc21	7.9µM
COc1cc(C(=O)NCCn2cccc2-c2nc(-c3ccccc3)no2)cc(OC)c1OC	–
Cc1cc(CNC(=O)[C@@H]2CCC[C@@H](NCC3CC3)CN(C)C(=O)C2)no1	–
CN(C)C[C@@H]1CN(C2CCOCC2)C[C@H]1NC(=O)c1cnco1	–
Cc1noc(-c2cccc(OC3CN(C(=O)Cc4ccccc4)C3)c2)n1	–[5.79 µM]
CN1CCCCCC(O)c2cc(C(=O)NCCN3CCOCC3)ccc21 (configuration not stated)	–
CCN(Cc1cc(C)[nH]n1)CC1CCCN(CCc2cccc(OC)c2)C1 (configuration not stated)	–
Cc1oc2ncnc(N3CCCCC3)c2c1C(=O)Nc1cccc(F)c1	–

Screens as filed in PubChem.
